# Screens as filed in PubChem BioAssay.
# Most compounds without a hit are left out; they make up all but 6.8% or so of the library.
# Spn MK inh: blocks S. pneumoniae mevalonate kinase. purified MK, PK/LDH-coupled NADH absorbance 340 nm. inhibition, % at 10 µM. actives 0.48% (n = 65,000). AID 555;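 active = ranked among the strongest by inhibition in the single 10 µM screen, a fixed top-ranked set picked for dose follow-up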
# Spn PMK inh: inhibitors of Streptococcus pneumoniae phosphomevalonate kinase; purified PMK, PK/LDH-coupled NADH absorbance 340 nm; inhibition, % at 10 µM; actives 0.49% (n = 65,000);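 active = top-ranked compounds by inhibition in the single 10 µM screen, taking a fixed number of the strongest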;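 note: 0% = full reaction with DMSO carrier and 100% = background rate without enzyme reaction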
# NADH coupling: inhibitors of enzymes used to reach an NAD/NADH endpoint; coupled PK/LDH NADH assays, four targets; IC50, µM (doses to about 10 µM), for inactives: at the top dose inhibition; actives 0.02% (n = 65,000); AID 774;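 active = single-dose screening hits from any of four coupled enzyme assays that gave an IC50 when retested across doses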;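 note: the DPM-DC format reads NADH fluorescence rather than 340 nm absorbance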
# DPM-DC inhibit: blocks S. pneumoniae diphosphomevalonate decarboxylase. purified DPM-DC, PK/LDH coupled NADH fluorescence. calls only at 10 µM. AID 556. actives 0.49% (n = 65,000);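 active = the 320 compounds with the highest percent inhibition in the single-dose primary screen, excluding strongly autofluorescent ones, cut at about 32% in these data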;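 note: kinetic rate of NADH fluorescence loss reporting ADP formed by the decarboxylase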
# A340 absorber: absorbance at 340 nm; AID 708; compound absorbance at 340 nm, fold over control; 65,000 tested, under 10 active; fold change at 10 µM;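 active = at 10 µM dose, initial 340 nm absorbance at least 2 fold that of control wells; inactive = change under 2 fold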;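 note: initial absorbance extrapolated from kinetic A340 decline of NADH oxidation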
# Fluor 339 460: intrinsic fluorescence of library compounds, ex339/em460 – biochemical, MLSMR library, data from DPM-DC assay, artefact control, profiling panel | actives 5.5% (n = 65,000) | compound autofluorescence, ex339/em460 nm, NADH buffer; stronger effect = higher value; 1 = no-compound wells, NADH background | fluorescence fold increase at 10 µM | AID 709;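 active = at 10 µM, mean starting fluorescence two-fold or more over control wells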;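 note: signal is the first read of a kinetic run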
# * = called active by the depositor; i = inactive; / = no result given; + = active, no number.
SMILES,Spn MK inh,Spn PMK inh,NADH coupling,DPM-DC inhibit,A340 absorber,Fluor 339 460
CCOc1cccc2cc(-c3nnc(-c4ccccc4)o3)c(=O)oc12,6,13,8%,i,1.1,1.4
CCc1ccccc1N1CC(C(=O)O)CC1=O (stereo not drawn),1,0,0%,i,1,1.1
O=C(c1nc2n(n1)C(c1ccc(Cl)cc1)C=C(c1ccccc1)N2)N1CCOCC1 (stereo not drawn),2,0,2%,i,1,1.4
Cn1c(Cc2ccccc2)nnc1SCC(=O)c1ccc(Br)s1,5,19,3%,i,1,1
Cc1cc(NC(=O)c2ccccc2NS(=O)(=O)c2c(C)c(C)cc(C)c2C)no1,11,2,7%,/,1,2.3*
CCCCc1cc(=O)oc2c(CN3CCCC3)c(O)ccc12,4,0,2%,/,1.1,2.4*
CCOC(=O)N1CCC(NC(=O)c2ccc3c(c2)sc2nc(-c4ccc(OC)cc4)cn23)CC1,11,9,7%,i,1,3.5*
N#Cc1cc(N)c(Nc2ccccc2)cc1C#N,0,10,14%,i,1.1,3.5*
Cc1ccc2cc3cc(C(=O)NCCC(C)C)oc3nc2c1,0,4,2%,/,1.1,5.1*
N#Cc1cc2c(=O)n3ccccc3nc2n(Cc2cccnc2)c1=N,0,0,0%,i,1.1,1.3
COc1ccc2nc3c(cc2c1)c(NC(=O)c1cccs1)nn3CC(C)C,9,12,11%,/,1,3.7*
COc1ccc(-c2nnn(CC(=O)Nc3sc4c(c3C#N)CCCC4)n2)cc1,0,14,6%,i,1,1
COc1ccc2oc(=O)c(NC(=O)C3CCCCC3)cc2c1,1,14,8%,/,1.1,4.2*
Nc1nc2ccccc2nc1N,6,1,4%,i,1.1,2.1*
Cn1cnc2cc(NS(=O)(=O)c3ccc(Br)cc3)ccc21,5,0,2%,i,1,0.95
CCOC(=O)c1c(C)oc2c(CN3CCN(C)CC3)c(Br)c(OC)c(O)c12,7,14,7%,i,1,1.1
COCCNC(=O)c1cnn2c(C(F)(F)F)cc(-c3ccc4c(c3)OCO4)nc12,11,10,24%,+,1,2.5*
CCC(CO)n1cnnc1-c1ccncc1 (stereo not drawn),3,18,7%,i,0.94,1.1
COc1ccc(OC)c(C(=O)CSc2nnc(-c3ccc(OC)c(OC)c3)o2)c1,6,0,5%,i,1,2*
COc1ccccc1N1CCN(S(=O)(=O)c2ccc(Cl)s2)CC1,6,3,3%,i,1.1,1.1
Cc1cccn2c(=O)c3cc(C(=O)NCc4cccnc4)c(=N)n(C)c3nc12,3,9,9%,i,1,1.9
Cc1ccc(C2CC(=O)NC3=C2C(=O)CCC3)cc1Br (stereo not drawn),1,12,4%,i,1,1.1
COc1ccc(C(=O)N2CCN(Cc3cc(OC)c(O)c(OC)c3)CC2)cc1OC,9,4,4%,i,1,1.1
COC(=O)c1ccsc1NC(=O)c1ccc2c(c1)OCCO2,5,7,6%,/,1.1,2.1*
C=CCn1c(SCc2nc3ccccc3nc2C)nnc1-c1ccoc1C,15,23,13%,i,1,1.1
SMILES,Spn MK inh,Spn PMK inh,NADH coupling,DPM-DC inhibit,A340 absorber,Fluor 339 460
CCOc1ccc2[nH]c(C)cc(=O)c2c1,7,8,6%,/,1,1.6
CCN(CC)CCNC(=O)c1cc2c(-c3ccc(Cl)cc3)nn(C)c2s1,7,2,5%,/,1.1,2.1*
COCCNC(=O)c1c(N)n(-c2cccc(C)c2)c2nc3ccccc3nc12,11,7,9%,/,1,3.9*
Cc1cc(NC(=O)C2COc3ccccc3O2)no1 (stereo not drawn),9,1,3%,i,1,1
CCOC(=O)c1ccc2nc3c(cc2c1)CCS3,1,15,9%,i,1.1,1.5
CCOC(=O)N1CCN(C(=O)c2cn(CC(C)C)c(=O)c3c2c2ccccc2n3C)CC1,13,16,15%,/,1,4.2*
CN(C(=O)c1cnccn1)c1nnc(-c2cccnc2)s1,3,30*,11%,i,1,1.3
Cc1cccc(NC(=O)C2CCN(c3nccc(C)n3)CC2)c1,0,8,6%,i,1.1,1.5
Cn1c(=O)c2nc(-c3ccccc3)oc2c2ccccc21,2,8,5%,/,1.1,5*
COC(=O)COc1cc(C)cc2oc(=O)c(CC(=O)OC)c(C)c12,11,1,6%,/,1.1,2.1*
O=c1[nH]c2cc3c(cc2cc1CN(Cc1cccs1)Cc1nnnn1Cc1ccco1)OCCO3,5,6,11%,i,1,2.4*
COc1ccc2c(-c3cccnc3)cc(=O)[nH]c2c1,3,11,6%,i,1,2.1*
O=C(NC1CCCCC1)c1cc2nc(-c3ccco3)cc(C(F)(F)F)n2n1,15,2,4%,/,1,2.9*
O=C(CSc1nc2c(c(=O)n1-c1ccc(Cl)cc1)SCC2)Nc1ccc2c(c1)OCCO2,9,10,9%,i,1.1,1.1
N#Cc1nc(-c2ccc(Cl)cc2)oc1NCCc1ccccn1,7,0,2%,/,1,2.4*
Cc1cc(C)c2[nH]c(=O)c(C(c3nnnn3C(C)(C)C)N3CCN(C(=O)c4ccco4)CC3)cc2c1 (stereo not drawn),15,1,15%,i,1.1,2.4*
Cc1ccnc(NC(=O)c2cc(S(=O)(=O)N3CCCCC3)ccc2Cl)c1,3,0,6%,i,1,1.5
CC1CN(c2oc(-c3cccs3)nc2C#N)CC(C)O1 (stereo not drawn),0,14,7%,/,1.1,2.4*
COc1cccc(OCCCCCN2CCOCC2)c1,3,0,1%,i,1.1,1.1
COc1cc(NC(=O)c2nccnc2C(=O)O)cc(OC)c1,1,0,2%,i,1,1
O=c1[nH]c2cc3c(cc2cc1CN(Cc1ccccc1)Cc1nnnn1Cc1ccco1)OCCO3,6,2,10%,i,1,2.5*
COc1cccc(-n2c(C)c(C(C)=O)c(C(C)=O)c2C)c1,14,0,5%,i,1,1
CC(=O)Oc1ccc2c(C)cc(=O)[nH]c2c1,0,10,6%,i,1,1.6
CCOc1ccc(/C(O)=C2/C(=O)C(=O)N(CCCn3ccnc3)C2c2cccs2)cc1Cl (stereo not drawn),7,11,10%,i,1.1,1.1
CCn1c(=N)c(C(=O)NCc2cccnc2)cc2c(=O)n3cccc(C)c3nc21,10,15,13%,/,0.99,3.7*
